# From the supplement of paper PMC4466140
# Molecular target: CaNbp2
# Test: SPOT peptide array binding signal intensity (averaged, normalized) (arbitrary units (background-subtracted, floor 0; scale differs between SH3 domains)); higher = stronger binding of the SH3 domain to the peptide
# Procedure, shortened: (§1)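 Cellulose membranes carried synthetic 15-mer peptides with cysteines swapped for serines. These were incubated overnight at 4°C with 10 μg/ml of GST-fused SH3 domains from four yeast species in TBS-based blocking buffer. Binding signal, detected with anti-GST antibody and quantified in Genespotter, is the normalized, background-subtracted spot intensity averaged over replicates, in arbitrary units specific to each domain.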
row,Binder,SPOT peptide array binding signal intensity
1,RVRKTHVPASKRPSG,216

# Molecular target: CaRvs167
# Test: as above
# Procedure, shortened: as §1
row,Binder,SPOT peptide array binding signal intensity
1,RVRKTHVPASKRPSG,1

# Molecular target: CaRvs167-3
# Test: as above
# Procedure, shortened: as §1
row,Binder,SPOT peptide array binding signal intensity
1,RVRKTHVPASKRPSG,7.25

# Molecular target: CaSho1
# Test: as above
# Procedure, shortened: as §1
row,Binder,SPOT peptide array binding signal intensity
1,RVRKTHVPASKRPSG,89

# Molecular target: CaSla1-D1-D2
# Test: as above
# Procedure, shortened: as §1
row,Binder,SPOT peptide array binding signal intensity
1,RVRKTHVPASKRPSG,112

# Molecular target: CaSla1-D3
# Test: as above
# Procedure, shortened: as §1
row,Binder,SPOT peptide array binding signal intensity
1,RVRKTHVPASKRPSG,≤ 0

# Molecular target: ScAbp1
# Test: as above
# Procedure, shortened: as §1
row,Binder,SPOT peptide array binding signal intensity
1,RVRKTHVPASKRPSG,15.5

# Molecular target: ScBbc1
# Test: as above
# Procedure, shortened: as §1
row,Binder,SPOT peptide array binding signal intensity
1,RVRKTHVPASKRPSG,15.5

# Molecular target: ScBem1-D1
# Test: as above
# Procedure, shortened: as §1
row,Binder,SPOT peptide array binding signal intensity
1,RVRKTHVPASKRPSG,51

# Molecular target: ScBzz1-D1
# Test: as above
# Procedure, shortened: as §1
row,Binder,SPOT peptide array binding signal intensity
1,RVRKTHVPASKRPSG,7.5

# Molecular target: ScBzz1-D2
# Test: as above
# Procedure, shortened: as §1
row,Binder,SPOT peptide array binding signal intensity
1,RVRKTHVPASKRPSG,≤ 0

# Molecular target: ScCyk3
# Test: as above
# Procedure, shortened: as §1
row,Binder,SPOT peptide array binding signal intensity
1,RVRKTHVPASKRPSG,51

# Molecular target: ScFus1
# Test: as above
# Procedure, shortened: as §1
row,Binder,SPOT peptide array binding signal intensity
1,RVRKTHVPASKRPSG,117

# Molecular target: ScHof1
# Test: as above
# Procedure, shortened: as §1
row,Binder,SPOT peptide array binding signal intensity
1,RVRKTHVPASKRPSG,1

# Molecular target: ScHse1
# Test: as above
# Procedure, shortened: as §1
row,Binder,SPOT peptide array binding signal intensity
1,RVRKTHVPASKRPSG,469

# Molecular target: ScLsb1
# Test: as above
# Procedure, shortened: as §1
row,Binder,SPOT peptide array binding signal intensity
1,RVRKTHVPASKRPSG,4.5

# Molecular target: ScLsb2
# Test: as above
# Procedure, shortened: as §1
row,Binder,SPOT peptide array binding signal intensity
1,RVRKTHVPASKRPSG,7

# Molecular target: ScLsb3
# Test: as above
# Procedure, shortened: as §1
row,Binder,SPOT peptide array binding signal intensity
1,RVRKTHVPASKRPSG,420

# Molecular target: ScLsb4
# Test: as above
# Procedure, shortened: as §1
row,Binder,SPOT peptide array binding signal intensity
1,RVRKTHVPASKRPSG,5

# Molecular target: ScMyo3
# Test: as above
# Procedure, shortened: as §1
row,Binder,SPOT peptide array binding signal intensity
1,RVRKTHVPASKRPSG,2

# Molecular target: ScMyo5
# Test: as above
# Procedure, shortened: as §1
row,Binder,SPOT peptide array binding signal intensity
1,RVRKTHVPASKRPSG,1.5

# Molecular target: ScNbp2
# Test: as above
# Procedure, shortened: as §1
row,Binder,SPOT peptide array binding signal intensity
1,RVRKTHVPASKRPSG,91.5

# Molecular target: ScPex13
# Test: as above
# Procedure, shortened: as §1
row,Binder,SPOT peptide array binding signal intensity
1,RVRKTHVPASKRPSG,≤ 0

# Molecular target: ScRvs167
# Test: as above
# Procedure, shortened: as §1
row,Binder,SPOT peptide array binding signal intensity
1,RVRKTHVPASKRPSG,2.17

# Molecular target: ScSho1
# Test: as above
# Procedure, shortened: as §1
row,Binder,SPOT peptide array binding signal intensity
1,RVRKTHVPASKRPSG,230

# Molecular target: ScSla1-D1-D2
# Test: as above
# Procedure, shortened: as §1
row,Binder,SPOT peptide array binding signal intensity
1,RVRKTHVPASKRPSG,510

# Molecular target: ScSla1-D3
# Test: as above
# Procedure, shortened: as §1
row,Binder,SPOT peptide array binding signal intensity
1,RVRKTHVPASKRPSG,8.5

# Molecular target: SpAbp1-D1
# Test: as above
# Procedure, shortened: as §1
row,Binder,SPOT peptide array binding signal intensity
1,RVRKTHVPASKRPSG,249

# Molecular target: SpBbc1
# Test: as above
# Procedure, shortened: as §1
row,Binder,SPOT peptide array binding signal intensity
1,RVRKTHVPASKRPSG,≤ 0

# Molecular target: SpBzz1-D1
# Test: as above
# Procedure, shortened: as §1
row,Binder,SPOT peptide array binding signal intensity
1,RVRKTHVPASKRPSG,41

# Molecular target: SpBzz1-D2
# Test: as above
# Procedure, shortened: as §1
row,Binder,SPOT peptide array binding signal intensity
1,RVRKTHVPASKRPSG,≤ 0

# Molecular target: SpCyk3
# Test: as above
# Procedure, shortened: as §1
row,Binder,SPOT peptide array binding signal intensity
1,RVRKTHVPASKRPSG,≤ 0

# Molecular target: SpHof1
# Test: as above
# Procedure, shortened: as §1
row,Binder,SPOT peptide array binding signal intensity
1,RVRKTHVPASKRPSG,89.5

# Molecular target: SpHof1-2
# Test: as above
# Procedure, shortened: as §1
row,Binder,SPOT peptide array binding signal intensity
1,RVRKTHVPASKRPSG,≤ 0

# Molecular target: SpHof1-3
# Test: as above
# Procedure, shortened: as §1
row,Binder,SPOT peptide array binding signal intensity
1,RVRKTHVPASKRPSG,247

# Molecular target: SpHse1
# Test: as above
# Procedure, shortened: as §1
row,Binder,SPOT peptide array binding signal intensity
1,RVRKTHVPASKRPSG,112

# Molecular target: SpLsb1
# Test: as above
# Procedure, shortened: as §1
row,Binder,SPOT peptide array binding signal intensity
1,RVRKTHVPASKRPSG,3.75

# Molecular target: SpLsb4
# Test: as above
# Procedure, shortened: as §1
row,Binder,SPOT peptide array binding signal intensity
1,RVRKTHVPASKRPSG,224

# Molecular target: SpMyo1
# Test: as above
# Procedure, shortened: as §1
row,Binder,SPOT peptide array binding signal intensity
1,RVRKTHVPASKRPSG,4.25

# Molecular target: SpNbp2
# Test: as above
# Procedure, shortened: as §1
row,Binder,SPOT peptide array binding signal intensity
1,RVRKTHVPASKRPSG,78

# Molecular target: SpPex13
# Test: as above
# Procedure, shortened: as §1
row,Binder,SPOT peptide array binding signal intensity
1,RVRKTHVPASKRPSG,2

# Molecular target: SpRvs167
# Test: as above
# Procedure, shortened: as §1
row,Binder,SPOT peptide array binding signal intensity
1,RVRKTHVPASKRPSG,1.17

# Molecular target: SpSla1-D1-D2
# Test: as above
# Procedure, shortened: as §1
row,Binder,SPOT peptide array binding signal intensity
1,RVRKTHVPASKRPSG,4

# Molecular target: SpSla1-D3
# Test: as above
# Procedure, shortened: as §1
row,Binder,SPOT peptide array binding signal intensity
1,RVRKTHVPASKRPSG,≤ 0
